About 83,000 compounds went through this panel and 20% of them were active in at least one assay; those are over-represented in the sample as a whole.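 The endpoint reported here, percent growth, reads 100 for growth as untreated, 0 for no net growth and -100 for all cells dead.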 Unmarked numbers belong to inactive results. Activity calls are given as the source filed them. Rule for the calls: active = growth percent below 10; inactive = the rest.

Test systems include NCI-H23 lung; NCI-H226 lung; NCI-H322M lung; HOP-62 NSCLC; NCI-H460 lung; HOP-92 NSCLC; NCI-H522 lung; A549/ATCC NSCLC; 786-0 renal; COLO 205 colon; DU-145 prostate; K-562 leukemia; MALME-3M melanoma; MDA-MB-231 breast; RXF 393 renal; SF-268 CNS; SF-295 CNS; SF-539 CNS; UACC-257 melanoma; M14 melanoma.
Assay in all cases: NCI-60 one-dose screen, 48 h (100 = growth as untreated, 0 = no growth, -100 = all killed)
Common to all, as to settings: 10 µM unless noted

For the molecule `O=C(NOCCO)c1ccc2cncn2c1Nc1ccc(I)cc1F`, the growth in the experiment on NCI-H23 lung is 18.8%; with NCI-H226 lung, 56.7%; with NCI-H322M lung, 24.1%; in the experiment with HOP-62 NSCLC, 35.7%; with NCI-H460 lung, 74.7%; with HOP-92 NSCLC it was -19.6% (active). Besides, the growth was 60.4% in the experiment on NCI-H522 lung; 25.4% in the experiment on A549/ATCC NSCLC; 81.6% with 786-0 renal; 6.84% (active) with COLO 205 colon; 64.6% with DU-145 prostate; 38.2% in the experiment with K-562 leukemia. In addition, the growth with MALME-3M melanoma is 1.32% (active); in the experiment with MDA-MB-231 breast it was 31.6%; in the experiment on RXF 393 renal it was -6.5% (active); in the experiment on SF-268 CNS, 74.5%; in the experiment with SF-295 CNS, 91.9%; in the experiment with SF-539 CNS, 66.2%. Also, the growth is -20.7% (active) in the experiment on UACC-257 melanoma and 5.3% (active) in the experiment on M14 melanoma.
For the molecule `CCCCCC(=O)OCc1ccc(Cl)c(Cl)c1`, the growth is 96.2% with NCI-H23 lung; 100% in the experiment on NCI-H226 lung; 96.3% in the experiment on NCI-H322M lung; 101% in the experiment on HOP-62 NSCLC; 107% with NCI-H460 lung; 109% in the experiment on HOP-92 NSCLC. The growth is 97.5% with NCI-H522 lung; 103% with A549/ATCC NSCLC; 104% in the experiment on 786-0 renal; 106% with COLO 205 colon; 105% in the experiment on DU-145 prostate; 98.8% in the experiment on K-562 leukemia. Besides, the growth with MALME-3M melanoma is 90.4%; in the experiment on MDA-MB-231 breast, 110%; in the experiment on RXF 393 renal, 116%; in the experiment with SF-268 CNS, 99.3%; in the experiment on SF-295 CNS, 108%; in the experiment on SF-539 CNS, 105%. The results for the growth in the experiment on UACC-257 melanoma and in the experiment on M14 melanoma were 103% and 104%, respectively.
As to `COc1ncc(-c2ccc3nccc(-c4ccnnc4)c3c2)cc1NS(=O)(=O)c1ccc(F)cc1F`, the growth in the experiment on NCI-H23 lung was 3.23% (active); in the experiment on NCI-H226 lung, -4.7% (active); in the experiment with NCI-H322M lung, -31.1% (active); in the experiment on HOP-62 NSCLC, -14.1% (active); in the experiment on NCI-H460 lung it was 5.35% (active); with HOP-92 NSCLC it was -1.41% (active). The growth with NCI-H522 lung is -44% (active); in the experiment on A549/ATCC NSCLC it was -61.6% (active); with 786-0 renal, 4.21% (active); in the experiment with COLO 205 colon, -83.2% (active); in the experiment on DU-145 prostate it was 10.8%; in the experiment with K-562 leukemia, 3.76% (active). In addition, the growth in the experiment with MALME-3M melanoma was -34.2% (active); in the experiment with MDA-MB-231 breast it was 5.98% (active); in the experiment with RXF 393 renal, -58.5% (active); in the experiment on SF-268 CNS, 6.46% (active); with SF-295 CNS it was -27.3% (active); in the experiment with SF-539 CNS it was -47.2% (active). Also, the growth is -36.2% (active) in the experiment with UACC-257 melanoma and -7.62% (active) in the experiment on M14 melanoma.
With `Cc1ccc(NC(=O)Nc2ccc(Nc3ncnc4sc5c(c34)CCOC5)cc2)cc1Cl`, the growth in the experiment with NCI-H23 lung is 99.9%; in the experiment on NCI-H226 lung, 94.9%; in the experiment with NCI-H322M lung, 103%; in the experiment on HOP-62 NSCLC, 74.6%; in the experiment with NCI-H460 lung it was 108%; in the experiment on HOP-92 NSCLC, 91.6%. Besides, the growth is 60.9% in the experiment on NCI-H522 lung; 85.8% in the experiment on A549/ATCC NSCLC; 110% in the experiment with 786-0 renal; 102% with COLO 205 colon; 114% in the experiment on DU-145 prostate; 108% with K-562 leukemia. Also, the growth was 98.2% in the experiment on MALME-3M melanoma; 88.5% with MDA-MB-231 breast; 95.5% in the experiment on RXF 393 renal; 103% with SF-268 CNS; 96% in the experiment on SF-295 CNS; 84.4% in the experiment with SF-539 CNS. For the same molecule, the values for the growth in the experiment on UACC-257 melanoma and in the experiment with M14 melanoma were 88.8% and 99.1%, respectively.
`NC1=Nc2cc(OCCCN3Cc4ccccc4C3)c(OCC3CC3)cc2C12CCCC2`: the growth was 77.2% in the experiment on NCI-H23 lung; 80.7% in the experiment with NCI-H226 lung; 91.6% in the experiment on NCI-H322M lung; 77% with HOP-62 NSCLC; 69.8% with NCI-H460 lung; 40.7% in the experiment with HOP-92 NSCLC. Also, the growth in the experiment on NCI-H522 lung is 39.7%; in the experiment with A549/ATCC NSCLC, 64.4%; in the experiment with 786-0 renal it was 55.6%; in the experiment on COLO 205 colon, -62.5% (active); in the experiment on DU-145 prostate it was 78.6%; with K-562 leukemia it was -8.16% (active). Besides, the growth was -58.3% (active) in the experiment with MALME-3M melanoma; 36.2% with MDA-MB-231 breast; 60.6% in the experiment on RXF 393 renal; 74.1% in the experiment on SF-268 CNS; 64.6% with SF-295 CNS; 49.2% in the experiment on SF-539 CNS. For the same molecule, the growth in the experiment on UACC-257 melanoma was -47.2% (active); in the experiment on M14 melanoma, -70.2% (active).
In the case of `Cc1ccc(NC(=O)c2ccc(CN3CC[C@H](N(C)C)C3)c(C(F)(F)F)c2)cc1Nc1nccc(-c2cncnc2)n1`, the growth in the experiment on NCI-H23 lung is 13.2%; in the experiment on NCI-H226 lung it was 12.9%; in the experiment on NCI-H322M lung, 26.2%; in the experiment with HOP-62 NSCLC, -0.939% (active); with NCI-H460 lung, 4.17% (active); with HOP-92 NSCLC, -84.7% (active). Moreover, the growth was -29.7% (active) in the experiment with NCI-H522 lung; 1.73% (active) in the experiment with A549/ATCC NSCLC; -54.7% (active) in the experiment with 786-0 renal; -55.5% (active) in the experiment on COLO 205 colon; 30.6% in the experiment with DU-145 prostate; -19.6% (active) in the experiment on K-562 leukemia. Moreover, the growth in the experiment on MALME-3M melanoma was -79.2% (active); in the experiment with MDA-MB-231 breast, -34.5% (active); in the experiment with RXF 393 renal, -20.2% (active); in the experiment on SF-268 CNS, 17.1%; in the experiment with SF-295 CNS, -43.9% (active); with SF-539 CNS, -89.6% (active). Also, the growth with UACC-257 melanoma was -74.7% (active); with M14 melanoma it was -61% (active).
As for `C#Cc1cccc(Nc2ncnc3cc(OC)c(OCCCCCCC(=O)NO)cc23)c1`, the growth in the experiment with NCI-H23 lung is -31.4% (active); in the experiment with NCI-H226 lung it was -10.9% (active); with NCI-H322M lung, -8.88% (active); in the experiment on HOP-62 NSCLC, -37.5% (active); with NCI-H460 lung, 1.24% (active); in the experiment with HOP-92 NSCLC, -26.4% (active). Moreover, the growth in the experiment on NCI-H522 lung is -58.2% (active); with A549/ATCC NSCLC it was -32.8% (active); in the experiment on 786-0 renal it was -15.4% (active); in the experiment with COLO 205 colon, -65% (active); with DU-145 prostate it was 0.81% (active); with K-562 leukemia, 5.48% (active). Moreover, the growth in the experiment on MALME-3M melanoma is 2.19% (active); in the experiment with MDA-MB-231 breast, -16.8% (active); in the experiment on RXF 393 renal, -49.5% (active); with SF-268 CNS, -3.98% (active); in the experiment with SF-295 CNS, -53.6% (active); with SF-539 CNS, -1.18% (active). The growth in the experiment on UACC-257 melanoma is -47.3% (active); in the experiment on M14 melanoma it was 2.66% (active).
For the molecule `CCCCCc1ccc(C)cc1OC(=O)CCl`, the growth in the experiment with NCI-H23 lung was 113%; in the experiment on NCI-H226 lung, 104%; in the experiment with NCI-H322M lung, 97.3%; in the experiment on HOP-62 NSCLC, 109%; in the experiment with NCI-H460 lung it was 104%; in the experiment with HOP-92 NSCLC, 73.6%. Besides, the growth with NCI-H522 lung is 103%; in the experiment on A549/ATCC NSCLC, 108%; in the experiment with 786-0 renal, 110%; in the experiment with COLO 205 colon, 107%; in the experiment on DU-145 prostate it was 109%; with K-562 leukemia it was 98.8%. The growth is 90.9% in the experiment with MALME-3M melanoma; 110% in the experiment on MDA-MB-231 breast; 103% in the experiment with RXF 393 renal; 105% with SF-268 CNS; 102% in the experiment on SF-295 CNS; 112% in the experiment with SF-539 CNS. In addition, the results for the growth in the experiment on UACC-257 melanoma and in the experiment on M14 melanoma were 107% and 111%, respectively.

For the origin of these results see PubChem BioAssay (NCI).
